Measurements reported in PubChem BioAssay (NCATS).
Inconclusive results are not listed. Activity calls are given as the source filed them. Calls follow the shape of the dose curve; as a rule, active = well fitted cell-killing curve with a large enough effect; inconclusive = small, poorly fitted or top-dose-only effect, or effect the other way; inactive = no such curve, though single readings can be large or run the other way.
Potency is read from the fitted curve at half-maximal effect.

Assay: Quantitative High-Throughput drug screen in 47 multiple myeloma cell lines against the NCATS MIPE library collection: OCIMY5_PLB cell viability assay (AID 1918988); also: nearly all actives have a fitted effect of over 65% in size
Conditions: OCI-MY5 myeloma viability, ATP luminescence, 48 h; series mostly up to 45.8 µM
Description: PI: Beverly A. Mock Ph.D.
Laboratory of Cancer Biology and Genetics,
Center for Cancer Research, National Cancer Institute,
National Institute of Health, Bethesda, Maryland
Drug resistance and disease progression are common in multiple myeloma (MM) patients, underscoring the need for new therapeutic combinations. […] We hypothesized that effective combinations would reduce MYC expression and enhance p16 activity. […] These preclinical data identify potentially useful drug combinations for evaluation in drug-resistant MM and reveal potential mechanisms of combined drug sensitivity.
Described herein is the primary MIPE qHTS used to cherrypick compounds. Validated compounds were then further tested for potential synergistic activiy.
[1] Peat TJ, Gaikwad SM, Dubois W, Gyabaah-Kessie N, Zhang S, Gorjifard S, Phyo Z, Andres M, Hughitt VK, Simpson RM, Miller MA, Girvin AT, Taylor A, Williams D, D'Antonio N, Zhang Y, Rajagopalan A, Flietner E, Wilson K, Zhang X, Shinn P, Klumpp-Thomas C, McKnight C, Itkin Z, Chen L, Kazandijian D, Zhang J, Michalowski AM, Simmons JK, Keats J, Thomas CJ, Mock BA. Drug combinations identified by high-throughput screening promote cell cycle transition and upregulate Smad pathways in myeloma. Cancer Lett. 2023 Aug 1;568:216284. doi: 10.1016/j.canlet.2023.216284. Epub 2023 Jun 24. PMID: 37356470; PMCID: PMC10408729.
SEQUENCE No. (e.g., 1, 2, 3, etc.); […] (e.g., Cells, Incubation, Reagent, etc.); VALUE and DESCRIPTION.
1; Cells; 5 uL; white, solid bottom 1536-well Greiner assay plate.
2; Compounds; 23 nL; Kalypsis pin tool (Wako USA) equipped with a 1536-well pin head to transfer to the assay plates.
3; Incubation; 48 hours; 37C incubation.
4; Reagent;5uL; CellTiter Glo (Promega).
5; Detector; 425V; Luminescence; Viewlux PerkinElmer.
NOTES (numbers refer to Sequence numbers above)
1. The cell-based screening methods employed in this study were like those previously published. Briefly, the corresponding myeloma cell lines were screened in 1,536-well plates with 500 cells, 5-uL per well for inhibition of cell viability (assessed by measuring ATP levels with CellTiterGlo).
2. NCATS MIPE 4.0 library of approved and investigational drugs were added using the Kalypsis pin tool. Wells treated with DMSO only for 100% viability and media only for 0% viability were used as controls.
3. The assay plates were covered and incubated for 48 hours in a 37C, 5% CO2 incubator with controlled humidity.
4. After 48 hours, CellTilter-GloTM luminescent substrate mix (Promega) reagent was added to the assay plate and plates we incubated for 5 min at room temperature.
5. Signal was measured as median relative luminescence units on a ViewLux (PerkinElmer) multiplate reader.
[1] Heske CM, Davis MI, Baumgart JT, Wilson K, Gormally MV, Chen L, Zhang X, Ceribelli M, Duveau DY, Guha R, Ferrer M, Arnaldez FI, Ji J, Tran HL, Zhang Y, Mendoza A, Helman LJ, Thomas CJ. Matrix Screen Identifies Synergistic Combination of PARP Inhibitors and Nicotinamide Phosphoribosyltransferase (NAMPT) Inhibitors in Ewing Sarcoma. Clin Cancer Res. 2017 Dec 1;23(23):7301-7311. doi: 10.1158/1078-0432.CCR-17-1121. Epub 2017 Sep 12. PMID: 28899971; PMCID: PMC6636827.
With `CC(C(C)N1CC(=O)NC(=O)C1)N1CC(=O)NC(=O)C1` (stereo not given) the Potency was 469 nM (active). For `CCCNC(=O)[C@H]1O[C@H]1C(=O)N[C@H](C(=O)N1CCC[C@@H]1C(=O)OC)C(C)CC` (stereo not given in full), the Potency was 2640 nM (active). In the case of `COc1cc(N2CCC(C(N)=O)CC2)ccc1Nc1nc(N)c(Cl)c(Nc2ccccc2S(=O)(=O)C(C)C)n1`, the Potency is reported as 935 nM (active). With `O=C(NC1CC1)c1cccc(-c2ccc3c(NC(=O)C4CC4)n[nH]c3c2)c1` the Potency was 332 nM (active). For `COC(=O)C=CC(=O)OC`, the Potency was 11800 nM (active). For `COc1cc(C[C@@H](CO)[C@H](CO)Cc2ccc(O)c(OC)c2)ccc1O`, the Potency was 332 nM (active). With `COc1cc([C@@H]2c3cc4c(cc3[C@H](O)[C@H]3COC(=O)[C@@H]23)OCO4)cc(OC)c1OC` the Potency was 29.6 nM (active). For `C=CC(=O)Nc1cc(NC(=O)c2ccc(C)c(NC(=O)c3ccno3)c2)cc(C(F)(F)F)c1`, the Potency was 18700 nM (active). In the case of `O=C(O)c1ccc(Nc2ncc3c(n2)-c2ccc(Cl)cc2C(c2c(F)cccc2F)=NC3)cc1`, the Potency is reported as 332 nM (active). With `Cc1ccc(O)c(C(CCN(C(C)C)C(C)C)c2ccccc2)c1` (stereo not given) the Potency was “inactive”. In the case of `COc1ccc2cc([S+]([O-])Cc3ncc(C)c(OC)c3C)nc2c1`, the Potency is reported as “inactive”. With `CC(O)(C#Cc1ccc2c(c1)N(c1nc(N)ncc1Cl)CC2)c1nccs1` (stereo not given) the Potency was 20900 nM (active). For `COc1cccc2c1C(=O)c1c(O)c3c(c(O)c1C2=O)C[C@@](O)(C(=O)CO)C[C@@H]3O[C@H]1C[C@H](N)[C@H](OC2CCCCO2)[C@H](C)O1` (stereo not given in full), the Potency was 2090 nM (active). In the case of `COc1cc2c(Nc3ccc(Cl)c(Cl)c3F)ncnc2cc1OCC1C[C@@H]2CN(C)C[C@H]2C1`, the Potency is reported as 1870 nM (active). For `N#CC(=Cc1ccc(O)c(O)c1)C(=O)NCc1ccccc1`, the Potency was 20900 nM (active). With `CCN(CC)Cc1ccc2cc(COC(=O)Nc3ccc(C(=O)NO)cc3)ccc2c1` the Potency was 372 nM (active). In the case of `Nc1ncn([C@@H]2O[C@H](CO)[C@@H](O)[C@@H]2O)c(=O)n1`, the Potency is reported as 9350 nM (active). With `CC(C)n1cnc2c(NCCc3ccc(O)cc3)nc(-c3csc4ccccc34)nc21` the Potency was 1660 nM (active). For `CCOC(=O)N1CCN([N+]([O-])=NOc2ccc([N+](=O)[O-])cc2C#N)CC1`, the Potency was 833 nM (active). For `O=c1[nH]c(=O)n([C@H]2C[C@@H](O)[C@@H](CO)O2)cc1F`, the Potency was 26400 nM (active). In the case of `CCC[C@H]1C[C@H](C(=O)N[C@@H]([C@@H]2O[C@@H](SC)[C@@H](O)[C@@H](O)[C@@H]2O)[C@H](C)Cl)N(C)C1`, the Potency is reported as “inactive”. In the case of `COc1cccc2c1C(=O)c1c(O)c3c(c(O)c1C2=O)C[C@@](O)(C(=O)CO)C[C@@H]3O[C@H]1C[C@H](N)[C@@H](O)[C@H](C)O1`, the Potency is reported as 526 nM (active). With `COc1cc(C(=O)NC2CCN(C)CC2)ccc1Nc1ncc2c(n1)N(C1CCCC1)CCC(=O)N2C(C)C` the Potency was 18700 nM (active). In the case of `CCOC(=O)[C@H](CCc1ccccc1)N[C@@H](C)C(=O)N1[C@@H](C(=O)O)C[C@H]2CCC[C@@H]21`, the Potency is reported as 14800 nM (active). With `CC(C)c1cc(C(C)C)c(CC(=O)NS(=O)(=O)Oc2c(C(C)C)cccc2C(C)C)c(C(C)C)c1` the Potency was 33200 nM (active). In the case of `CN(C)CC(=O)N1CCC(c2ccc(NC(=O)c3ncc(C#N)[nH]3)c(C3=CCCCC3)c2)CC1`, the Potency is reported as 26400 nM (active). In the case of `CC1(C)[C@H](O[C@H]2O[C@H](C(=O)O)[C@@H](O)[C@H](O)[C@H]2O[C@@H]2O[C@H](C(=O)O)[C@@H](O)[C@H](O)[C@H]2O)CC[C@@]2(C)[C@H]1CC[C@]1(C)[C@H]2C(=O)C=C2[C@H]3C[C@@](C)(C(=O)O)CC[C@]3(C)CC[C@]21C`, the Potency is reported as “inactive”. In the case of `C[C@H](NCc1ccc2c(c1)nc(NC(=O)c1ccc(-c3cn[nH]c3)s1)n2CCc1ccccc1)C(C)(C)C`, the Potency is reported as 833 nM (active). For `Cc1cc(Nc2ncc3c(n2)N(C)C(=O)N(c2cc(NC(=O)c4cccc(C(F)(F)F)c4)ccc2C)C3)n(C)n1`, the Potency was 935 nM (active). In the case of `CCCCCCCCc1ccc(CCC(N)(CO)CO)cc1`, the Potency is reported as 14800 nM (active). In the case of `FC(F)(F)c1ccc(Nc2nc3ccc(Oc4ccnc(-c5ncc(C(F)(F)F)[nH]5)c4)cc3[nH]2)cc1`, the Potency is reported as 16600 nM (active). In the case of `Cc1cnc(NC(=O)Nc2cc(Br)c(C)cc2OC[C@@H]2CNCCO2)cn1`, the Potency is reported as 1480 nM (active). For `Cn1c(Nc2ccc(C(F)(F)F)cc2)nc2cc(Oc3ccnc(-c4ncc(C(F)(F)F)[nH]4)c3)ccc21`, the Potency was 9350 nM (active). With `CCN(CC)CCCCNc1ncc2c(n1)N(C)C(=O)N(c1c(Cl)c(OC)cc(OC)c1Cl)C2` the Potency was 14800 nM (active). In the case of `CC(=O)[C@]1(O)Cc2c(O)c3c(c(O)c2[C@@H](O[C@H]2C[C@H](N)[C@@H](O)[C@H](C)O2)C1)C(=O)c1ccccc1C3=O`, the Potency is reported as 132 nM (active). In the case of `CNC(=O)c1ccc(Nc2cc(Nc3ccccc3S(=O)(=O)C(C)C)c3cc[nH]c3n2)nc1`, the Potency is reported as 4690 nM (active). In the case of `CN[C@@H]1C[C@H]2O[C@@](C)([C@H]1OC)n1c3ccccc3c3c4c(c5c6ccccc6n2c5c31)C(=O)N[C@H]4O`, the Potency is reported as 264 nM (active). With `O=c1c(O)c(-c2ccc(O)c(O)c2)oc2cc(O)ccc12` the Potency was 20900 nM (active). In the case of `CCOC(=O)N1CCN([N+]([O-])=NOc2ccc([N+](=O)[O-])cc2[N+](=O)[O-])CC1`, the Potency is reported as 1320 nM (active). With `Cc1onc(-c2ccccc2)c1C(=O)N[C@@H]1C(=O)N2[C@@H](C(=O)O)C(C)(C)S[C@@H]12` the Potency was “inactive”.
